# This is one part of a sample in which hits are shown more often than they occur.
# Cycloheximide cs: counter-screen for Shiga toxin inhibitors: cycloheximide protein synthesis inhibition. AID 2314. 300,000 compounds, 12% hits. max response, %. cell reporter, cycloheximide protein synthesis inhibition counterscreen; in the data active = max response mostly above about 13%, no sharp cut-off; inactive = mostly below about 14%; note: read at 38.3 µM for the half of the compounds with a filed dose; 0% is about no effect
# TbPYK inhibitor: T. brucei pyruvate kinase inhibition; Q57TT1; AID 624173; Potency, µM (titrated, usually from 76.8 µM), without a hit: at the top dose activity, negative = inhibition, hits mostly inhibitors; TbPYK enzyme, Kinase-Glo Plus ATP luminescence, 45 min; 410,000 compounds, 0.12% hits; note: potency is the fitted concentration of half-maximal effect; % is set by controls: 0 for no effect and ±100 for the full control effect; nearly all actives have a fitted effect of over 50% in size
#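 Quantitative HTS: titrated library compounds versus trypanosomal pyruvate kinase in TEA buffer (pH 7.2) containing KCl, MgCl2, BSA and Tween-20. Reactions were initiated with ADP, 130 uM final. Kinase-Glo Plus luminescence was read after 45 min at RT.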
# Giardia FBPA inh: Giardia lamblia aldolase inhibition; purified Giardia FBPA; Potency, µM (series often up to 59.6 µM), for the others: at the top dose activity, negative = inhibition, actives largely listed as inhibitors; 290,000 compounds, 0.71% hits; AID 2451; note: potency is the fitted concentration of half-maximal effect; % is set by controls: 0 for no effect and ±100 for the full control effect; nearly all actives have a fitted effect of over 55% in size
#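 40 nM FBPA preincubated 10 min at RT with compound (up to 57.5 uM final), then substrate plus GAPDH/TPI/NAD/arsenate coupling and diaphorase/resazurin added. Fluorescence read after 20 min at RT, 525/598 nm.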
# LmPK inh: inhibitors of Leishmania mexicana pyruvate kinase; Q27686; 290,000 compounds, 0.37% hits; purified LmPK, Kinase-Glo ATP luminescence, 1 h; Potency, µM (titrated, usually from 57.5 µM), for inactives: top-dose activity change, negative = inhibition, actives largely listed as inhibitors; AID 1721; note: potency is the fitted concentration of half-maximal effect; % is set by controls: 0 for no effect and ±100 for the full control effect
# Target sequence (Q27686 whole entry, looked up): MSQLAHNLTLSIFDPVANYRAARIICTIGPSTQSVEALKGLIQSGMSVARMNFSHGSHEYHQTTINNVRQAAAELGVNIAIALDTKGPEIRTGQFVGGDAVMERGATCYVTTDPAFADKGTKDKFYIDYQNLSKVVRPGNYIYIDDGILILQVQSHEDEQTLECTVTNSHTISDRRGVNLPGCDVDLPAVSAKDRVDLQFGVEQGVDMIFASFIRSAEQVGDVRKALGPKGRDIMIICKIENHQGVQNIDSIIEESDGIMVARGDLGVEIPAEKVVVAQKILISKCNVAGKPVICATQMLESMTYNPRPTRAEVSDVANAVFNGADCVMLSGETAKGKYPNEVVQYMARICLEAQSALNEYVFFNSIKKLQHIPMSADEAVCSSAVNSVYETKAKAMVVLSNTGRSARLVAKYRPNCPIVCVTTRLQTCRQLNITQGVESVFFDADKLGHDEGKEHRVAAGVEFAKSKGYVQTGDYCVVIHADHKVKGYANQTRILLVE
#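 0.1 nM LmPK, 0.5 mM PEP, 0.1 mM ADP; 50 mM imidazole pH 7.2, 7 mM MgCl2, 50 mM KCl; 1 h RT. Kinase-Glo luminescence readout, normalized to no-enzyme (full inhibition) and uninhibited wells.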
# RE007 growth inh: less growth of the S. pombe RE007 Vpr strain | Potency, µM (titrated, usually from 92.2 µM), for inactives: at the top dose activity change, negative = less growth, hits mostly inhibitors | 360,000 compounds, 0.21% hits | AID 651644 | S. pombe RE007 Vpr strain, BacTiter-Glo ATP luminescence, 24 h; active = well fitted falling curve with a large enough effect; inconclusive = small, poorly fitted or top-dose-only effect; inactive = no such curve, though single readings can be large or run the other way; note: potency is the fitted concentration of half-maximal effect; % is set by controls: 0 for no effect and ±100 for the full control effect; nearly all actives have a fitted effect of over 50% in size
#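 Fission yeast strain RE007, carrying one chromosomally integrated HIV-1 vpr copy, was seeded at OD 0.01 in PMG+AL medium with 23 nL pinned compound. After 24 h at 30 °C and 99% humidity, viability was read by BacTiter-Glo luminescence.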
# Shiga inhibitor: inhibitors of Shiga toxin in Vero cells; Vero cells, Shiga toxin protein synthesis inhibition reporter; inhibition, % at 38.7 µM; 290,000 compounds, 9.2% hits; in the data active = inhibition mostly above about 28%, no sharp cut-off; inactive = mostly below about 43%; note: 0% is about no effect
# The depositor's hits bear a star; i = inactive; ? = inconclusive; . = no result shown; [ ] = remark or other dose. Unless noted, calls come from the whole dose curve; as a rule, active = well fitted curve in the direction sought with a large enough effect; inconclusive = small, poorly fitted or top-dose-only effect, or another doubt; inactive = no such curve, though single readings can be large; an effect the other way counts as inactive or inconclusive.
SMILES,Cycloheximide cs,TbPYK inhibitor,Giardia FBPA inh,LmPK inh,RE007 growth inh,Shiga inhibitor
CCOCCCNC(=S)Nc1ccc(Br)cc1Cl,12*,-1%,-6%,1%,-6%,36
CCn1c2ccc(C)cc2c2nc3cc(C(=O)O)ccc3nc21,44*,-11%,-13%,-11%,-1%,61*
COc1ccc(NC(=O)Cn2nnnc2-c2ccccc2F)c(C)c1,.,2%,.,.,.,.
O=[N+]([O-])c1ccc(O)c(C=NNc2ccc(S(=O)(=O)O)cc2)c1,.,0%,.,.,-20%,.
COc1ccc(C(=O)N/N=C/c2ccc(OC)c(CN3CCN(c4ccc(F)cc4)CC3)c2)cc1,-2,5%,6%,1%,-7%,-2
Oc1ccc(C=NC2CCCCC2)c(O)c1,3,2%,-4%,-5%,-23%,-2
Cc1cccc(/C=N/n2c(C)nc3ccccc3c2=O)c1,22*,-7%,6%,-1%,-5%,100*
O=C(CNCC1CCCCC1)Nc1ccc(N2CCCCC2)cc1,15,.,?,-17%,.,-2
CC(=O)c1sc(Nc2cccc3ccccc23)nc1C,.,1%,.,.,2%,.
COc1cccc(C(=O)Nc2ccc(F)cc2F)c1,39*,-19%,1%,-27%,-10%,59*
Cc1onc(NC(=O)c2ccc(Cl)cc2Cl)c1Br,42*,-2%,-1%,15%,-5%,72*
Cc1cc(O)c(C(=O)/C=C/c2ccc(Cl)cc2)c(=O)o1,32*,6%,-8%,4%,1%,50*
CC(=O)Nc1ccc2nc(NC(=O)COc3ccccc3Cl)sc2c1,26*,-1%,0%,-3%,52%,43*
COc1ccccc1N(C)S(=O)(=O)c1ccc(C(=O)OCC(=O)c2c[nH]c3ccccc23)cc1,2,9%,-3%,-1%,11%,5
Cc1cccc(C(=O)N=c2sccn2C)c1[N+](=O)[O-],50*,1%,.,-3%,-10%,74*
COCCNc1nc(NCc2cccc(OC)c2)c2sc(-c3ccccc3)cc2n1,.,0%,.,.,?,.
COc1ccc(NC(=O)N2CCC(c3nc(-c4cccs4)no3)CC2)cc1,19*,31%,-2%,1%,1%,11
Cc1cccnc1CCNC(=O)c1ccc(OC2CCN(Cc3ccccn3)CC2)cc1,18*,10%,.,-11%,-18%,60
Cc1ccc(C)c(NC(=O)CSc2nc(=O)n(Cc3ccccn3)c3c2CCC3)c1,.,4%,.,.,.,.
Cc1ccc(N2CCN(S(=O)(=O)c3ccc4c(c3)oc(=O)n4C)CC2C)cc1 (configuration not stated),-3,-14%,.,12%,5%,3
C[C@]12C=CC(=O)N[C@@H]1CC[C@@H]1C2CC[C@]2(C)C(C(=O)Nc3cc(C(F)(F)F)ccc3C(F)(F)F)CC[C@@H]12 (some centres not stated),.,2%,.,.,.,.
CCOc1ccc(NC(=O)c2ccc(-c3cccc(Cl)c3C)o2)cc1,.,-6%,.,.,.,.
Cc1nn(C)c2c1c(-c1ccccc1)cc(=O)n2C(C)C(=O)NCCc1ccc(Cl)cc1 (configuration not stated),.,0%,.,.,.,.
Clc1ccc(-c2nnc(SCc3nc4ccccc4[nH]3)o2)c(Cl)c1,17*,3%,3%,-3%,3%,32
O=c1oc2ccccc2cc1-c1cn2cccnc2n1,57*,.,-4%,-19%,20%[3.69 µM],103*
SMILES,Cycloheximide cs,TbPYK inhibitor,Giardia FBPA inh,LmPK inh,RE007 growth inh,Shiga inhibitor
Cc1ccc(/C(N)=N/OC(=O)c2cccc(F)c2)cc1,38*,-3%,1%,0%,-14%,115*
COc1cc(/C=N/Nc2nc3ccccc3[nH]c2=O)ccc1O,19,0%,-20%,-6%,-2%,17*
CCCC(=O)Nc1nc(-c2ccc(Cl)s2)cs1,38*,-1%,-2%,-2%,-12%,28
CCc1sc(C(=O)Nc2nccs2)cc1C,57*,-4%,-8%,-2%,-24%,55*
Cc1sc(NC(=O)CN2C(=O)NC3(CCCC3)C2=O)nc1-c1ccc(F)cc1,.,-2%,.,.,13%,.
C=C(CCC(=O)c1ccccc1)C(=O)c1ccccc1,17*,-11%,5%,-1%,32µM*,4
COC(=O)c1ccc(-c2nc3cc(N)ccc3o2)cc1,18*,4%,-9%,-24%,-20%,38*
COCC(=O)N/N=C\c1ccc(OC/C=C/c2ccccc2)c(OC)c1,-2,3%,2%,-1%,12%,-4
O=C(CSCc1ccc(F)cc1)Nc1ccccc1,30*,3%,-6%,4%,-17%,53*
CCOC(=O)Nc1cc(Br)c2c(c1)OCCO2,34*,-14%,-15%,-12%,-12%,41
CCCCCN1CC(=O)N2C(C)c3[nH]c4ccccc4c3C[C@H]2C1=O (some centres not stated),-3,4%,7%,-4%,5%,-4
COC(=O)c1ccc(COc2ccc(/C=N/O)cc2OC)o1,20*,-7%,14%,4%,-18%,71*
COc1cc(C(=O)NCc2ccc(-c3nc4ccccc4s3)cc2)cc(OC)c1OC,27*,3%,4%,4%,1%,74*
COc1ccc(/C=N\Nc2ccccc2[N+](=O)[O-])c(C(=O)O)c1OC,50*,2%,17%,-18%,-9%,88*
COCCCNC(=O)c1cccn2c(=O)c3cc4ccccc4cc3nc12,69*,-1%,?,2%,16%,84*
COCCn1nnnc1C(c1cccs1)N1CCN2CCCC2C1 (configuration not stated),14*,-15%,3%,-11%,15%,54*
S=c1[nH]c2ccccc2n2c(=S)[nH]nc12,7,-27%,?,-16%,18%,-3
CCC(C)NC(=O)C1CCN(C(=O)c2ccc(-n3ccc4ccccc43)s2)CC1 (configuration not stated),.,-6%,.,.,.,.
O=C1C=C(Nc2ccc(F)cc2)c2ccccc2C1=O,.,3%,.,.,-11%,.
NNC(=S)NC1CCCCC1,13*,-1%,?,-4%,3%,43*
O=C(NCc1ccco1)/C(=C/c1ccc(C(F)(F)F)cc1)c1nc2ccccc2[nH]1,59*,1%,-30%,4%,1%,12*
COc1ccc(OC)c(NC(=O)CSc2cn(CC(=O)N3CCCCCC3)c3ccccc23)c1,.,-8%,.,.,.,.
O=c1[nH]c(=O)n(Cc2ccccc2)c2c1C(C(F)(F)F)(C(F)(F)F)N=C(c1ccco1)N2,-1,10%,9%,11%,1%,-14
CCOC(=O)c1c(Nc2ccc(F)cc2)nnc(-c2ccccc2)c1-c1ccccc1,.,-4%,.,.,.,.

# Bioassay records deposited in PubChem BioAssay by National Center for Advancing Translational Sciences (NCATS).
